Anthrax LF prot = inhibitors of Bacillus anthracis lethal factor protease | P15917 | inhibition, % at 10 µM | 360,000 tested, 0.12% active | multiplex microsphere protease cleavage assay, LF | AID 588501
BoNT-F LC inh = blocks Botulinum neurotoxin F light chain protease; Multiplex microsphere protease cleavage assay, flow cytometry; inhibition, % at 10 µM; 360,000 tested, 0.22% active; in the data active = inhibition above about 35%, passing the limit was not always enough; inconclusive = no clear call, values can overlap the other calls
Autofluor counter = flagged as autofluorescent in microsphere protease counterscreen | compound autofluorescence counterscreen, microsphere flow cytometry; hits give high values | fluorescence intensity (no concentration beside the values) | 360,000 tested, 3.1% active; in the data active = fluorescence intensity above about 16000; inconclusive = no clear call, values can overlap the other calls
SSB-PriA inh = blocks PriA binding to SSB C-terminal tail | AlphaScreen SSBct-PriA binding, biotinylated peptide | inhibition, % at 33 µM | 430,000 tested, 0.6% active | AID 1272365; in the data active = inhibition mostly above about 37%, no sharp cut-off; inactive = mostly below about 20%
BoNT-A LC inh2 = blocks Botulinum neurotoxin A light chain protease; multiplex microsphere protease substrate cleavage, flow cytometry; inhibition, % at 10 µM; 360,000 tested, 0.17% active; AID 588499
Hits are given with their value; – = inactive; ? = inconclusive; · = no result shown. The list is not random: actives were taken first. Their share in the collection is about 3.1%. Cut-off read from the data, not from the text of the source, unless noted: active = inhibition above about 30%; inconclusive = no clear call, values can overlap the other calls; inactive = below that.

SMILES | Anthrax LF prot | BoNT-F LC inh | Autofluor counter | SSB-PriA inh | BoNT-A LC inh2
O=C(CN1C(=O)CCC1=O)NCC#CCOc1cccc(C(F)(F)F)c1 | · | · | · | – | ·
Brc1cccc(-c2cnc3n2CCCCC3)c1 | – | – | – | – | –
COc1ccc2c(c1)CCc1c(C(=O)N3CCOCC3)noc1-2 | – | – | 18054 | – | –
Cc1cccc(OC2CCN(C(=O)[C@@H]3CC=CCC3)CC2)n1 | · | · | · | – | ·
O=C(NO)c1cc(OCC(F)(F)F)ccc1OCC(F)(F)F | ? | – | ? | – | –
O=C(NCCOc1ccc2c(c1)OCO2)c1ccc(Cl)c([N+](=O)[O-])c1 | · | · | · | – | ·
Cc1c(N)cccc1[N+](=O)[O-] | – | – | – | – | –
Cc1ccc(-c2nnn(CC(=O)N(CC(=O)NC(C)C)c3cnc4ccccc4c3)n2)o1 | – | – | – | – | –
O=C(Nc1nnc(SCc2ccc(F)cc2)s1)c1ccccn1 | – | – | – | 78 | –
CCc1cc2c(=O)[nH]c(-c3ccccn3)nc2s1 | – | – | – | 66 | –
O=C(NC(=S)NCc1ccco1)c1ccc(Br)o1 | · | · | · | 45 | ·
CC1CCCN(S(=O)(=O)c2ccc(NC(=O)CN3CCN(C)CC3)cc2)C1 (configuration not stated) | – | – | 16136 | – | –
CN1CCN(c2cc(-c3cc(O)c4ncccc4c3)ccn2)CC1 | – | – | – | 67 | –
Cc1nnc(NC(=O)CC2CSc3nc4c(c(=O)n32)CCC4)s1 (configuration not stated) | · | · | · | – | ·
COc1ccc(C2=NN(S(C)(=O)=O)C(c3ccc4nccnc4c3)C2)cc1OC (configuration not stated) | · | · | · | – | ·
CC(O)CNc1ccc([N+](=O)[O-])c2cccnc12 (configuration not stated) | – | – | – | – | –
O=C(C1CCCO1)N1CCN(S(=O)(=O)c2ccccc2)CC1 (configuration not stated) | – | – | 22925 | – | –
COc1ccc(-c2cc3c(=O)[nH]nc(SCc4cccc(Br)c4)n3n2)cc1OC | · | · | · | – | ·
O=C(Nc1ccn(Cc2c(F)c(F)c(F)c(F)c2F)n1)c1ccc(COc2ccccc2Cl)cc1 | – | – | 25404 | – | –
CCOC(=O)CSc1nc2c(c(-c3ccc(C)o3)c1C#N)CCCC2 | – | – | 23315 | – | –
CCOc1cc(S(=O)(=O)NC(C)C)c(OCC)cc1C | · | · | · | – | ·
CC(C)=CCCC(C)CN(C)CCc1ccccn1 (configuration not stated) | – | – | 21319 | – | –
CCOC(=O)N1CCC(NC(=O)CSc2cc(=O)n(CC)c3ccccc23)CC1 | – | – | 21138 | – | –
CC(=O)Oc1cc(OC(C)=O)c2c(-c3ccc([N+](=O)[O-])cc3)cc(=O)oc2c1 | · | · | · | – | ·
Cc1ccsc1C1Nc2ccc3ncccc3c2C2=C1C(=O)CC(C)(C)C2 (configuration not stated) | – | – | 16347 | – | ?
SMILES | Anthrax LF prot | BoNT-F LC inh | Autofluor counter | SSB-PriA inh | BoNT-A LC inh2
COc1cccc(C(=O)Nc2ccc(NC(C)=O)cc2)c1 | – | – | 22073 | – | ?
O=C(Cn1c(=O)oc2ccccc21)NCCn1ccnc1-c1ncccn1 | · | · | · | 99 | ·
CCn1c(C(=O)NCc2ccccn2)cc2sccc21 | – | – | 17121 | – | –
Cn1nc(C(C)(C)C)cc1C(=O)NCc1ccc(N2CCCC2=O)cc1 | – | – | 23561 | – | ?
Nc1nonc1C(=O)OCC(=O)N1CCOCC1 | – | – | 20876 | – | ?
O=C(Cc1cccs1)Nc1nc(-c2ccc(F)cc2F)cs1 | – | – | 17771 | – | –
CCn1c(=O)c2cc(C(=O)N(C)CC(OC)OC)sc2c2ccccc21 | 38 | – | – | – | –
Cc1ccc(S(=O)(=O)O)c(C)c1N1CCCC1=O | – | – | 20761 | – | –
O=C(NCCN1CCN(C(=O)c2cc3ccccc3oc2=O)CC1)c1cc2ccccc2oc1=O | – | – | – | 94 | –
COc1ccc(C2CC(c3ccc([N+](=O)[O-])cc3)=NN2C(=O)c2ccccc2)cc1OC (configuration not stated) | – | – | – | – | –
COc1ccc(OC)c(NC(=O)C2CCN(Cc3cnn(-c4ccccc4)c3-n3cccc3)CC2)c1 | – | – | 20746 | – | –
O=c1/c(=C\c2cccc3ccccc23)sc2nc(C3COc4ccccc4O3)nn12 (configuration not stated) | · | · | · | – | ·
O=C(NNC(=O)c1cc(OCC(F)(F)F)ccc1OCC(F)(F)F)c1cccc(C(F)(F)F)c1 | – | – | – | – | –
O=C1c2ccccc2-c2c1cccc2C(=O)N1CCCCC1 | – | – | – | – | –
CCOC(=O)c1c(C)c(C(=O)N2CCCCCC2)c(C)n1C | – | – | 23943 | – | –
Cn1ccnc1SCC(=O)Nc1ccc(Oc2ccccc2)cc1 | – | – | – | 39.9 | –
CCOC(=O)c1c(C)c(C(=O)N2CCN(c3ccccc3)CC2)c(C)n1C | – | – | – | – | –
CCOC(=O)c1nn(-c2ccc(C)cc2)c(=O)c2c(NC(=O)c3cc(-c4ccco4)on3)scc12 | · | · | · | – | ·
O=C(Nc1nc2ccc(Cl)cc2s1)c1cccc(Cl)c1 | · | · | · | – | ·
Oc1ccccc1NCC(O)Cn1ccc2ccccc21 (configuration not stated) | – | – | 22217 | 59 | ?
Cc1nn(-c2ccccc2)c(N2CCCC2)c1C=NO | · | · | · | – | ·
COc1ccc(N2C(=O)[C@@H]3Cc4ccccc4CN3C2=O)cc1 | – | – | – | – | –
CC1CCN(C(=O)c2[nH]cnc2C(=O)N[C@@H](C)C(=O)OCc2ccccc2)CC1 | – | – | – | 44.1 | –
O=[N+]([O-])c1cccc(CN(CCO)Cc2ccccc2)c1 | – | – | 16829 | – | –
